Results as given in PMC4336329 (PLoS ONE, 2015).
About 2,200 (0.71%) of roughly 310,000 compounds showed an effect of 50% or more. Effects have a minus sign here. Only a selection was taken, and strong results are over-represented in it overall.

molecular target: human ether-à-go-go-related gene (hERG) potassium channel (human, UniProt Q12809); test: primary screen, population patch clamp on CHO cells stably expressing hERG; higher = less effect of the substance
Protocol: Briefly, Chinese hamster ovary (CHO) cells stably expressing the hERG channel were dislodged from tissue culture flasks and dispensed into PPC plates. […] During the recording, background leak currents were estimated by a 100 ms step to -80 mV from an initial holding potential of -70 mV and subtracted from the subsequent current measurement. The campaign was conducted in two phases using slight differences in recording protocol. In the first phase, the initial voltage pulse used a 100 ms step to -30 mV from a holding potential of -70 mV, a 2 s conditioning step to +25 mV, and a 2 s test step to -30 mV. During the second phase of the screen, the potential during the conditioning step was raised to +45 mV. In both phases of the campaign, a secondary voltage pulse was applied using the same parameters as the second phase initial pulse. The initial and secondary pulses were applied in the absence of compound, and upon application of 1 μM and 10 μM test concentrations. Small molecule effects on hERG current density were quantified by […].

Chain of human ether-à-go-go-related gene (hERG) potassium channel (Q12809 whole entry, looked up): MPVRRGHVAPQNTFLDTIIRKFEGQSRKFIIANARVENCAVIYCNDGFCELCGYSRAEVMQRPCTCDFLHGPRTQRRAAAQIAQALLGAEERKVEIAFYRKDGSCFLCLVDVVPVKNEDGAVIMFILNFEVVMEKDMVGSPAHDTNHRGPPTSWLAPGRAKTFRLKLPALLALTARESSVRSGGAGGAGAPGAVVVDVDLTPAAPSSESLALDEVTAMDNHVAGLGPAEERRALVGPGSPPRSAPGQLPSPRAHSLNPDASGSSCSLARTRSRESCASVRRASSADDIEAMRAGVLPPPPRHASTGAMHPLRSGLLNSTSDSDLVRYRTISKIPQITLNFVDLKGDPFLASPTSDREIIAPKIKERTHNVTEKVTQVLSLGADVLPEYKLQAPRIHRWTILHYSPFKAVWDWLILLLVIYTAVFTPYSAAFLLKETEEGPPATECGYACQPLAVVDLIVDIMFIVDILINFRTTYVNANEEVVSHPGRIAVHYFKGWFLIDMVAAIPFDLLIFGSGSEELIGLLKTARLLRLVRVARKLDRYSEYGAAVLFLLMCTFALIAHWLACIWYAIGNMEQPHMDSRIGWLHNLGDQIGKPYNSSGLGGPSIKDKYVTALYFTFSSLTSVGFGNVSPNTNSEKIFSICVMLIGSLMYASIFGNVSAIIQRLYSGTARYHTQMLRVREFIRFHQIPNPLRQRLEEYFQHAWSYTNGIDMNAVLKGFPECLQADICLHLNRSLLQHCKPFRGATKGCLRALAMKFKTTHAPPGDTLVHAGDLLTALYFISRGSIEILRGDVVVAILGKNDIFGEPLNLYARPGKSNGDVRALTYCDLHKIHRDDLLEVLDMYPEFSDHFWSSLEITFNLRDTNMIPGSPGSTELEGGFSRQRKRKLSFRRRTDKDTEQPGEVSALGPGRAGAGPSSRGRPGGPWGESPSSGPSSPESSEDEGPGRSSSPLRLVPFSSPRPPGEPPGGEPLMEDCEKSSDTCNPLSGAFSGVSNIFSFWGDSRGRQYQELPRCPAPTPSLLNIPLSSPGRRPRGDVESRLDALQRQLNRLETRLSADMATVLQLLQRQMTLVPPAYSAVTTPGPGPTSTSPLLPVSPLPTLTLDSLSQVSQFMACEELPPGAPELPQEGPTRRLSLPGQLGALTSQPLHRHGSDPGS

| Structure (SMILES) | hERG current change (%, negative = inhibition) at 1uM [%] |
| --- | --- |
| O=C(CN1CCN(C(=O)c2cccc(-n3cnnn3)c2)CC1)Nc1ccccc1Cl | -92.9 |
| CC(C)(C)c1ccc(C(=O)NCCc2ccccc2)cc1 | 6.65 |
| O=C(CNC(=O)c1ccccc1F)NCCc1ccc(Cl)cc1Cl | 7.52 |
| COc1ccc(NS(=O)(=O)c2ccc(NS(C)(=O)=O)cc2)cc1 | 6.82 |
| CSc1ccc(CN2CCN(C(=O)c3ccc([N+](=O)[O-])cc3)CC2)cc1.O=C(O)C(=O)O | -78.1 |
| Cc1cccc(OCC(=O)Nc2ccncc2)c1 | 6.41 |
| CC1CCN(CCCCOc2ccccc2F)CC1.O=C(O)C(=O)O | 7.61 |
| Cc1cc(C)nc(NS(=O)(=O)c2ccc(Br)cc2)n1 | 21.2 |
| CC(=O)C1=C(NC(=O)c2ccc(F)cc2)CC2C1C2(C)C (centres unmarked) | 9.7 |
| CC(=O)c1ccc(S(=O)(=O)N2CCN(c3ccccc3F)CC2)cc1 | 8.26 |
| Cc1ccc(S(=O)(=O)N(C)C)cc1NC(=O)COC(=O)C1CCCC1 | -0.454 |
| COc1cccc(C2=CC(c3cc(OC)ccc3OC)n3nnnc3N2)c1 (centres unmarked) | 15.2 |
| CC1=NN(c2ccc(C(=O)O)cc2)C(=O)/C1=C/c1ccc(-c2ccccc2F)o1 | 15.2 |
| BrCC1C[n+]2c(SCc3ccccc3)nc3sc4c(c3c2O1)CCCC4.[Br-] (centres unmarked) | 10.3 |
| CCOC(=O)C1(CCOc2ccccc2)CCN(Cc2ccc(OC)cc2)CC1 | -77.4 |
| COc1cccc(N2CCN(S(=O)(=O)c3ccc(-c4coc(C)n4)cc3)CC2)c1 | 11.7 |
| O=C(N/N=C(\CC(=O)c1cccs1)C(F)(F)F)c1cccnc1 | 12.7 |
| N#Cc1cccnc1N1CCN(C(=O)c2cccs2)CC1 | 7.29 |
| Cc1ccccc1CC1CCN(CCCNC(=O)Nc2ccccc2)CC1 | -34.1 |
| COc1cc(O)c(C(CCN2CCCCC2)c2ccc3c(c2)OCO3)c(OC)c1 (centres unmarked) | -72.1 |
| COC(=O)[C@H](C)NC(=O)Nc1ccc(C)c(C)c1 | 15.2 |

| Structure (SMILES) | hERG current change (%, negative = inhibition) at 1uM [%] |
| --- | --- |
| CCOc1ccc2[nH]c(O)c(NC(C)=O)c2c1 | 5.98 |
| C=CCOc1ccccc1CN1CCSCC1 | -1.02 |
| CC(C)c1ccc(CN2CCC(Oc3ccc(C(=O)N4CCCC4)cc3)CC2)cc1 | -33.7 |
| Cc1cccc(OCC(=O)Nc2ccc3c(c2)nc(CCN2CCC(C)CC2)n3C)c1 | -47.9 |
| Br.CCCCCN1C2=NCCN2c2ccccc21 | -58.9 |
| CC(C)N(C)C1CCN(C(=O)Nc2ccc(Cl)c(Cl)c2)CC1 | -19.5 |
| COc1ccccc1/C=C/CN1CCC(Oc2cc(C(=O)NC3CC3)ccc2OC)CC1 | -78.3 |
| Cc1cc(NC(=O)c2cc3cccc([N+](=O)[O-])c3[nH]2)ccc1F | 11.5 |
| COc1cc(CNC23CC4CC(CC(C4)C2)C3)ccc1OCc1ccccc1.Cl | 1.77 |
| CC(=O)c1cc(CN2CCC(n3nccc3NC(=O)c3ccccc3C)CC2)cs1 | -15.8 |
| Cc1oc(-c2cccc(Cl)c2)nc1CN1CCC(C(=O)NCC2CCCO2)CC1 (centres unmarked) | -31.8 |
| Cl.Clc1ccc(CN2C3=NCCN3c3ccccc32)cc1 | -40.4 |
| Cc1cc(OCC(=O)NCCCN2CCCC2=O)c2c(C)cc(=O)oc2c1 | 19 |
| CCN(CC)CCNc1ncnc2c1[nH]c1ccc(OC)cc12 | -42.6 |
| Cc1cc(C)c(C)c(C(=O)c2ccccc2C(=O)O)c1C | 6.64 |
| COc1nnc(-c2ccc(C)cc2)c2ccccc12 | 13.6 |
| CCOCCCN(C)C1CCN(C(=O)c2oc3ccccc3c2NC(=O)c2ccc([N+](=O)[O-])cc2)CC1 | -85.2 |
| CCc1ccc(NC(=O)Nc2cc(C(=O)NCC3CCCO3)ccc2N2CC3CC(C2)c2cccc(=O)n2C3)cc1 (centres unmarked) | 11.3 |
| O=C1NC(Cc2ccccc2)C(=O)N1CC(=O)N1CCCc2ccccc21 (centres unmarked) | 5.14 |
| CC(=O)c1ccc(NC(=O)C(C)N2CCN(C/C=C/c3ccccc3)CC2)cc1 (centres unmarked) | -41 |
